In the library only some 1.9% were active in any assay of this set; here they are far more common.
IL2 activator: IL-2 activation; actives 0.065% (n = 360,000); IL-2 activation reporter assay, cell-based qHTS; stimulated with anti-CD3/CD4/CD28 beads; in transgenic mouse T cells; activation, % (series mostly up to about 46 µM); AID 652025; in the data active = activation above about 50%; inconclusive = mostly about 30% to 49%; note: 0% is about no effect
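Unstimulated transgenic mouse T cells preincubated 60 min with compound, then stimulated with anti-CD3/anti-CD4-coated beads plus anti-CD28 for 18 h at 37 degrees C. IL-2 response read as EGFP and DsRed fluorescence by plate cytometry.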
Pin1 inh: inhibitors of human Pin1. Pin1 FP peptide displacement, HiFluor488, 10 min. Potency, µM (highest dose often 115 µM), for inactives: top-dose activity, negative = inhibition, hits mostly inhibitors. Q13526. actives 0.009% (n = 390,000); active = well fitted inhibition curve with a large enough effect in the polarisation, with a control signal flat, not every such curve was filed as active; inconclusive = small, poorly fitted or top-dose-only effect, or effect the other way, or a change in a side signal; inactive = no such curve, though single readings can be large or run the other way; the % refers to the polarisation; note: potency is the fitted concentration of half-maximal effect; % is set by controls: 0 for no effect and ±100 for the full control effect
Target sequence (Q13526 whole entry, looked up): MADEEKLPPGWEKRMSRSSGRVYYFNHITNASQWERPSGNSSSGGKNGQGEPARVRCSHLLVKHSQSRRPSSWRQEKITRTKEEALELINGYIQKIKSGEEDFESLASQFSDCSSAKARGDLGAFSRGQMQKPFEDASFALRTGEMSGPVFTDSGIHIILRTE
PKM2 activator: activators of human pyruvate kinase M2; purified PKM2, Kinase-Glo ATP luminescence, activation; response scale: 0% is enzyme alone, no compound; Potency, µM (doses to about 57.5 µM), without a hit: at the highest dose activation, hits mostly activators; actives 0.34% (n = 260,000); AID 1631; note: potency is the fitted concentration of half-maximal effect; % is set by controls: 0 for no effect and ±100 for the full control effect; nearly all actives have a fitted effect of over 55% in size
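Kinase-Glo luminescence reports ATP generated from ADP (0.1 mM) and PEP (0.5 mM) by purified hPK-M2 after 1 h at room temperature, pH 7.2 imidazole buffer; intermediate enzyme activity allows detecting inhibitors and activators.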
Integrin act MD: integrin-mediated muscular dystrophy alleviation activation | actives 0.064% (n = 350,000) | AID 624291 | Potency, µM (series often up to 38.3 µM), for inactives: at the highest dose activation, usual class: activators | alpha7betagal myoblasts, beta-gal FDG fluorescence, 48 h;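 note: potency is the fitted concentration of half-maximal effect; 100% = response of the positive control SU9516; nearly all actives have a fitted effect of over 60% in size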
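alpha7betagal+/- myoblasts (passage 13, 250/well) treated 48 h at 37C with compounds at 1:260 dilution of DMSO stock. Lysed, then beta-galactosidase activity read as FDG fluorescence (ex 480/em 540) after 30 min, with pre-read for autofluorescence.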
USP2a block: USP2a (human) protease inhibition; O75604; USP2 core, Ub-CHOP2 coupled fluorogenic reporter, 485/531; Potency, µM (highest dose often 38.3 µM), for the others: top-dose activity change, negative = inhibition, usual class: inhibitors; actives 0.01% (n = 330,000);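 note: potency is the fitted concentration of half-maximal effect; plate controls were DMSO wells for no effect and full inhibition by NEM control for full effect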
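Deubiquitinase activity read as fluorescence (485/531 nm) after Ub-CHOP2 cleavage activates the enterokinase reporter on its substrate; USP2 core 10nM, Ub-CHOP2 and substrate 25nM each, 30min compound preincubation then 60min RT; data normalized to NEM, curves fitted.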
ClpP mod: qHTS Assay for Activators of ClpP; ATP-dependent Clp protease proteolytic subunit (Bacillus subtilis (strain 168)), P80244; actives 1.9% (n = 340,000); Potency, µM (highest dose often 57.5 µM), without a hit: at the top dose activity change, negative = active; purified B. subtilis ClpP, FRET peptide cleavage, 20 min; active = well fitted falling curve with a large enough effect; inconclusive = small, poorly fitted or top-dose-only effect; inactive = no such curve, though single readings can be large or run the other way; note: potency is the fitted concentration of half-maximal effect; the source files actives as falling curves though it sought activators and does not explain the sign; nearly all actives have a fitted effect of over 65% in size
Target sequence (P80244 whole entry, looked up): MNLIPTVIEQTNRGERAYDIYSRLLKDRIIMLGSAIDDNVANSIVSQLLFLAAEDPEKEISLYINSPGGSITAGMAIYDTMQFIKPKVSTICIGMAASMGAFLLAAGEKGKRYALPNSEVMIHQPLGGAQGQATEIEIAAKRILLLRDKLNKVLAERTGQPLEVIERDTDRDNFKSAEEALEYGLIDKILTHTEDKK
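FRET quenching reversal measured ClpP activation: 10 microg/mL B. subtilis ClpP at pH 8 with the FRET-FV decapeptide, read at 430 nm after 320 nm excitation. The 20-min minus 0-min signal was scaled between DMSO/no-enzyme wells and ADEP (5.8 microM final).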
* marks the source's active call; other numbers are inactive results; ? = inconclusive; · = not tested or not shown; [ ] = another dose, or the depositor's remark. Unless noted, calls come from the whole dose curve; as a rule, active = well fitted curve in the direction sought with a large enough effect; inconclusive = small, poorly fitted or top-dose-only effect, or another doubt; inactive = no such curve, though single readings can be large; an effect the other way counts as inactive or inconclusive.

SMILES	IL2 activator	Pin1 inh	PKM2 activator	Integrin act MD	USP2a block	ClpP mod
CCN1CCN(C(=O)Cn2ncc3c4ccccc4n(Cc4ccccc4F)c3c2=O)CC1	·	0%	·	·	·	5%
O=C(O)c1cc(NCc2ccc(F)cc2)ccc1N1CCOCC1	1	-9%	7%	14%	1%	32µM*
Cc1nc([N+](=O)[O-])cn1CC(O)c1ccc2c(c1)OCCCO2 (stereo unspecified)	·	·	·	·	·	1%
C[C@H]1Cc2c(COc3ccccc3)nc3c(c2CO1)CN(C(=O)c1cc(I)ccc1F)CC3	·	·	3%[11.5 µM]	·	·	·
ICC[n+]1csc2ccccc21	·	·	·	·	·	-4%
O=c1c2cc3ccccc3n2cnn1Cc1ccccc1F	0	2%	7%	-17%	-3%	?
CCOC(=O)C1=C(C)N=c2s/c(=C\c3ccc(OCC(=O)O)cc3)c(=O)n2C1c1ccccc1 (stereo unspecified)	1	9%	-1%	-26%	-3%	1%
O=C(c1c[nH]c2ccc(S(=O)(=O)N3CCC4(CC3)OCCO4)cc2c1=O)N1CCOCC1	-3	12%	3%	7%	5%	16µM*
Cc1cc(-c2cc(-c3ccccc3)on2)nc(NC2CCCC2)n1	0	2%	-2%	-34%	0%	2%
O=C(Cc1ccc(Cl)cc1)Nc1ccc(NC(=O)c2ccccc2)cc1	1	3%	-8%	6%	2%	?
CC(C)c1cc(=O)oc2c3c4c(cc12)CCCN4CCC3	4	?	14%	-10%	15%	28µM*
CCSCCOC(=O)C1=C(C)NC2=C(C(=O)CCC2)C1c1coc2ccccc2c1=O (stereo unspecified)	-3	0%	2%	0%	-1%	4%
COc1cc(OC)c(/C=C/c2cc3c4ccccc4ccc3[n+](C)c2)c(OC)c1	·	·	·	·	·	4%
CC(Nc1oc(-c2ccco2)nc1C#N)c1ccccc1 (stereo unspecified)	2	0%	2%	15%	0%	7.9µM*
Cn1c(=O)c2ccccc2n(Cc2ccccc2F)c1=O	-3	-1%	-8%	-1%	-8%	-22%
COc1ccc(-c2nc(CCNC(=O)c3cccs3)cs2)cc1OC	·	15%	·	·	·	28µM*
COc1ccc(CC(=O)Nc2ccc3c(c2)C(=O)N(CCC(=O)O)C3=O)cc1	-1	6%	5%	0%	-1%	-2%
COc1ccccc1CNC(=O)c1nn(-c2ccc(C)cc2)c(=O)c2c1c1ccccc1n2C	1	-22%	-2%	-10%	·	14µM*
CCN(CC(=O)NCc1cccs1)C(=O)c1ccc(S(=O)(=O)N(C)c2ccccc2)cc1	0	6%	·	26%	0%	22µM*
O=C(NCCO)C1CCN(C(=O)c2ccc(-c3ccccc3)cc2)CC1	8	1%	1%	-45%	0%	32µM*
O=C1CC(O)(C(F)F)Oc2ccc3ccccc3c21 (stereo unspecified)	-3	0%	0%	15%	-9%	25µM*
Cc1cc(C)cc(-n2ccnc2SCC(=O)O)c1	1	-6%	27%	13%	2%	28µM*
COc1ccc([C@]23Cc4cc(OC)c(OC)cc4C(O2)c2c(cc(C)oc2=O)O3)cc1	·	·	3%[11.5 µM]	·	0%[7.66 µM]	·
CCCC(=O)NCCc1cc2cc(C)c(C)cc2[nH]c1=O	0	-3%	2%	3%	-2%	25µM*
CCn1cc(C2C(C(=O)Nc3cc(C)ccn3)=C(C)NC3=C2C(=O)CC(C)(C)C3)c(C)n1 (stereo unspecified)	-1	-4%	0%	17%	4%	10µM*
COc1ccc(NC(=O)C(=O)NCC(=O)Nc2cc(OC)ccc2OC)cc1	2	2%	1%	-2%	2%	10µM*
CCCCCCCCNc1ccccc1S(=O)(=O)NCc1ccccc1	-1	?	·	-10%	-3%	32µM*
Cn1c2cc(Br)sc2c2cnn(Cc3c(F)cccc3Cl)c(=O)c21	2	-6%	·	·	-1%	·
